Hit rate of the full screen: of about 96,000 compounds, about 20,000 (21%) were called active.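 How the source made its calls: active means CYP2C19 inhibition above a set limit at 5 µM in the primary screen (cut at about 50% in these data); inactive means the rest.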 A selection follows.
molecular target: Cytochrome P450 2C19 (Homo sapiens) (UniProt P33261); experiment: blockers of cytochrome P450 2C19 activity – biochemical, luminescence, ADME assay, primary screen (AID 778); details: CYP2C19 Supersomes, luciferin-H EGE luminescence, 30 min; at 5 µM; hits give high values;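 further: plate controls were negative control wells for no effect and 2.5 mM tranylcypromine positive control for full effect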
Sequence (P33261 whole entry, looked up): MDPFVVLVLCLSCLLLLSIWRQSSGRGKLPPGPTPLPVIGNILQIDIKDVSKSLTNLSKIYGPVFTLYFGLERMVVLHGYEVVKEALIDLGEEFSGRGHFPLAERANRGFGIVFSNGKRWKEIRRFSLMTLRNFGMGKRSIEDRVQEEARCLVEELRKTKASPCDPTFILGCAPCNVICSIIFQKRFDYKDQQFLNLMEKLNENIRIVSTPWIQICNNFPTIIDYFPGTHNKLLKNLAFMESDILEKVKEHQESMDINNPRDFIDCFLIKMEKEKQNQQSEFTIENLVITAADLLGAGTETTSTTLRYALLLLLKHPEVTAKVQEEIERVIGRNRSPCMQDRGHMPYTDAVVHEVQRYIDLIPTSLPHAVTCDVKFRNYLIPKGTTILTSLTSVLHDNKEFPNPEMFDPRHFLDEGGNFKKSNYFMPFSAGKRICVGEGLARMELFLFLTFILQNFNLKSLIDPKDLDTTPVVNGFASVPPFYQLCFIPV

inhibition, active:
CSc1ccc(S(=O)(=O)Nc2cccc(F)c2)cc1 99.4%
COc1ccc(O)c(C(=O)c2cnc3onc(C(C)C)c3c2)c1 100%
COc1ccc(C(c2nnnn2C2CCCCC2)N2CCN(c3ccccc3F)CC2)cc1 (configuration not stated) 80.6%
COC(=O)C1=CN(C)C=C(C(=O)OC)C1c1ccc(Cl)cc1Cl 74.5%
CN(CC(=O)NC1CCCCC1)S(=O)(=O)c1cccc2cccnc12 57.6%
CCOC(=O)N1CCN(C(=O)CN(c2ccc(C)c(C)c2)S(=O)(=O)c2ccccc2)CC1 63.2%
O=c1c2ccccc2nnn1CSc1nc2sc3c(c2c(=O)n1CC1CCCO1)CCC3 (configuration not stated) 56.4%
c1ccc2[nH]c(-c3nc4ccccc4[nH]3)nc2c1 53.1%
O=C(Nc1ccc(Oc2ccccc2)cc1)c1ccco1 59.9%
O=C(Nc1ccncc1)c1cc2ccccc2o1 99.6%
Cc1cc(C)c(C#N)c(SCc2ccc3c(c2)OCO3)n1 96.5%
O=C(C1CC1)N1CCN=C1SCc1ccc(Cl)cc1 98.5%
CCN(Cc1ccccc1)C(=O)CSc1nc(C)cc2c1C(=O)OC2 72.3%
FC(F)(F)c1cccc(NC(=S)Nc2cccc(Cl)c2)c1 74.9%
CCn1c(SCC(=O)Nc2cc(C)ccc2C)nnc1-c1cnccn1 71.7%
Brc1ccc(OCCn2ccnc2)cc1 91.7%
O=C(CSCc1c(F)cccc1Cl)NCC1CCCO1 (configuration not stated) 52.6%
CCn1c(SCC(=O)Nc2nccs2)nnc1-c1ccncc1 66.7%

inhibition, inactive:
CN1CCc2c(sc3c2c(NCc2ccco2)nc2nnnn23)C1 37.8%
N#Cc1c(N)n(CCOC(=O)c2ccc(Cl)cc2)c2nc3ccccc3nc12 29.4%
O=C1c2ccccc2NC(c2ccc(-c3cccc(Cl)c3)o2)N1O (configuration not stated) 22.2%
CCC(C)NC(=O)c1c(N)n(/N=C/c2cccs2)c2nc3ccccc3nc12 (configuration not stated) 13.8%
C=C(C)Cn1c(N2CCN(CC)CC2)nc2c1c(=O)[nH]c(=O)n2C -24.3%
COc1ccc(C)cc1S(=O)(=O)NC1CCCCC1 15%
CN(C(=O)C1CCOC1)c1nnc(-c2cccnc2)s1 (configuration not stated) 5.3%
Cc1nn(C(C)CC(=O)O)c(C)c1C (configuration not stated) 6.7%
Cc1ccc(-n2c(C)cc(/C=C(\C#N)C(=O)NCC3CCCO3)c2C)cc1 (configuration not stated) 31.5%
COCCCNC(NC(=O)c1ccc(C)cc1)C(Cl)(Cl)Cl (configuration not stated) 24.3%
CCOC(=O)c1nnn(-c2nonc2-n2cccc2)c1CN1CCOCC1 3.7%
CCOc1ccc(Nc2oc(Cc3ccccc3)nc2C#N)cc1 30.6%
CC(Sc1nncn1C)C(=O)Nc1ccccc1-c1ccccc1 (configuration not stated) 9.5%
CCN(CC)S(=O)(=O)N1CCC(C(=O)NC(C)CCc2ccccc2)CC1 (configuration not stated) -8.4%
CC(C)NC(=O)c1ccccc1S(=O)c1ccccc1C#N (configuration not stated) 1.2%
CC/C(C)=N/Nc1nc2sc3c(c2c(=O)[nH]1)CC(C)(C)OC3 36.9%
CN1C(=O)c2ccc(NC(=O)c3c(F)c(F)c(F)c(F)c3F)cc2C1=O -11.8%
CCN(CC)C(=O)CSc1nc2ccccc2n1CC(=O)N1CCN(c2ccccc2OC)CC1 27%
Cc1cc(Cl)c(S(=O)(=O)Nc2ccc3c(c2)OCCO3)cc1OCC(N)=O 15.3%
COC(=O)c1cc(Cl)c(NC(=O)c2ccco2)cc1OC 9.4%
CCn1c(=N)n(CC(=O)c2cccc(OC)c2)c2ccccc21 -12.1%
Cc1noc(C)c1S(=O)(=O)Nc1ccc(C(=O)O)cc1 2.3%
CCc1nc2oc3ccccc3c(=O)c2c(=O)n1Cc1ccc(OC)cc1 -0.6%
Cc1cccc(C)c1NC(=O)CCCSc1nnc(-c2ccco2)n1-c1ccccc1 23.1%
O=C(O)c1ccccc1NC(=S)NC(NC(=O)c1ccccc1[N+](=O)[O-])C(Cl)(Cl)Cl (configuration not stated) 2%
Cc1ccc(C)c(NC(=O)C2CC(=O)N(C(C)C)C2)c1 (configuration not stated) -10.6%
Cn1c(SCC(=O)c2cccs2)nnc1-c1ccco1 42.3%
COc1ccc(NC(=O)ON=C2c3ccccc3-c3ccccc32)cc1 11.6%
O=C(NCCN1CCOCC1)[C@H](Cc1ccccc1)N1C(=O)c2ccccc2C1=O -8.6%
O=c1cc(CSc2ccccn2)nc(N2CCN(c3ccccc3)CC2)[nH]1 -0.6%
C/C(=C\C(=O)c1ccc(Br)cc1)N1CCCCC1 7.2%
CCOC(=O)c1c(N)sc(C(C)=O)c1C 22.5%
COc1ccc(CCNC(=O)c2cc(-c3ccc4c(c3)OCO4)on2)cc1OC -2.7%
CCCCn1c(=S)[nH]c2cc(S(=O)(=O)N3CCCCC3)ccc21 25.4%
Cc1nnc(NC(=O)Nc2ccc(Cl)c(Cl)c2)s1 -9.1%
COc1ccc(N2CCN(C3CC(=O)N(c4ccc5c(c4)OCCO5)C3=O)CC2)cc1 (configuration not stated) 9.7%
O=C(CN1CCN(C2CCCCC2)CC1)Nc1ccccc1N1CCCCC1 1.2%
O=C1C(C=NCC2CCCO2)=C(O)c2ccccc21 (configuration not stated) 8.1%
CC(C)(C)n1nnnc1C(c1cccs1)N(Cc1cccnc1)CC1CCCO1 (configuration not stated) 31.5%
Cn1c(N)c(C(=O)COC(=O)C23CC4CC(CC(C4)C2)C3)c(=O)n(C)c1=O 13.1%
Cc1ccc(O)c(NC(=O)COc2cc(C)ccc2C)c1 -2.7%
CCOC(=O)N1CCN(C(=O)C2CCN(S(C)(=O)=O)CC2)CC1 -15%
NC(=O)CCCC1=NS(=O)(=O)c2ccccc2N1 -6.5%
Cc1ccc(S(=O)(=O)N/N=C\c2cc3c(cc2[N+](=O)[O-])OCO3)cc1 -11%
COc1ccc(C(=O)/C=C/Nc2ccccn2)cc1 46.4%
O=c1c2ccccc2nc2n1C(CSc1ccc(F)cc1)CN2 (configuration not stated) -3.9%
Cc1cccc(-n2nc3c(c2NC(=O)c2ccc(Br)o2)CSC3)c1C -0.9%
Cc1cccc(NC(=O)CSC(N)=O)c1C 17.7%
CCCCC(=O)N/N=C(\C)CC(=O)Nc1cc(Cl)ccc1OC 6.1%
CCOC(=O)c1ccc(NC(=O)CS(=O)(=O)c2cn(CC)c3ccccc23)cc1 20.6%
Cn1c(=NC(=O)CSCC(=O)N2CCOCC2)sc2ccccc21 46.6%
Cn1nnnc1SCC(=O)Nc1ccccc1C(=O)NC1CC1 -4.1%
CCOC(=O)c1[nH]c2ccc(OC)cc2c1NC(=O)CCN1CCN(Cc2ccccc2)CC1 32.7%
COC(=O)C(C)n1cnc2c(nnn2-c2cccc(Cl)c2)c1=O (configuration not stated) 24.7%
COc1ccc(C(=O)Nc2nc(-c3ccc(OC)cc3)c(-c3ccc([N+](=O)[O-])cc3)s2)cc1 6.9%
CC(C)CCSc1ncnc2c1oc1nc3c(cc12)COC(C)(C)C3 -1.7%
CCN(CC(=O)Nc1ccccc1OC)C(=O)Cn1cnc2ccccc2c1=O 1.7%
O=C(Cn1nnc(-c2ccc(CN3CCOCC3)cc2)n1)NC1CCCCC1 9%
Oc1ccccc1/C=N/n1c(-c2cccs2)n[nH]c1=S -14.5%
O=C(NCCSc1ccccc1)c1ccco1 21.8%
C=CCC(NCCCO)c1cccc(OC)c1OC (configuration not stated) -15.9%
N#Cc1nc(-c2ccc(OCc3ccccc3)cc2)oc1NCCCN1CCOCC1 7.4%
CCCCNc1nc2c(c(=O)[nH]c(=O)n2C)n1CCOc1ccccc1 28.9%
COc1cccc(C(=O)NNC(=O)c2ccccc2Br)c1 8.8%
CCCNC(=O)Nc1ccccc1C(=O)Nc1ccc(OC)cc1 40.1%
CCOC(=O)CSc1nnc(CNC(=O)Cc2ccccc2)n1-c1ccccc1OC 8.2%
O=C(CN1CCN(c2ccccn2)CC1)NCc1cccs1 34.7%
COc1ccc(-c2nnc(SCC(=O)c3ccco3)n2-c2ccccc2)cc1 -13.8%
COc1ccc2oc(=O)c(C(=O)O)cc2c1 -14.5%
CC1(C)COC(c2cccn2Cc2ccccc2Cl)=N1 2.4%
Cc1cc(N2CCN(Cc3ccc4c(c3)OCO4)CC2)n2ncnc2n1 8.7%
Cc1ccc(N(C(=O)CC2NC(=O)NC2=O)C2(C(=O)NC3CCCC3)CCCCC2)cc1 (configuration not stated) -3.8%
CC1=C(C(=O)Nc2ccc(Cl)cc2)C(c2ccco2)NC(=O)N1 (configuration not stated) 18.4%
COC(=O)c1sc(NC(=O)c2csc3c2CCCC3)nc1C -10.6%
Cc1ccc(C)c(N2CCN(S(=O)(=O)c3ccc4c(c3)oc(=O)n4C)CC2)c1 4.3%
O=c1[nH]c(-c2ccccc2)c(-c2ccccc2)[nH]1 1.3%
CCN1CC=C2C(C#N)=C(N)C(C#N)(C#N)[C@H](c3ccoc3)[C@H]2C1 7.1%
CC(C)Cn1c(N)c(C(=O)NCc2cccs2)c2nc3ccccc3nc21 19.7%
Cc1ccc(CNC(=O)CCNS(=O)(=O)c2cccc3nonc23)cc1 15.9%

Reference: PubChem BioAssay AID778 (Sanford-Burnham Center for Chemical Genomics, 2007)
